Data on 7 compounds can be found in PubChem BioAssay (NCATS).

Molecules are shown by their SMILES. Values without a mark were called inactive. Results filed as inconclusive are left out. Active and inactive are the calls of the source. Unless noted, the call rests on the fitted dose curve; in most records, active means well fitted curve in the direction sought with a large enough effect; inconclusive means small, poorly fitted or top-dose-only effect, or another doubt; inactive means no such curve, though single readings can be large; an effect the other way counts as inactive or inconclusive.

Assay [1] concerns the target Lysosomal acid glucosylceramidase (Homo sapiens) (UniProt P04062). Nature of the assay: Glucocerebrosidase-p2 (AID 348; in the data active means potency below about 10 µM; further: potency means the concentration at half of the fitted maximal effect). The note with it: purified GBA, blue fluorogenic substrate, 40 min. Put shortly:
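Normal human glucocerebrosidase (0.2 nM) with blue fluorogenic substrate (80 uM final) in citrate/phosphate pH 5.9 with 10mM sodium taurocholate, 0.01% tween-20; 40 min RT, NaOH/glycine stop; fluorescence Ex 365/Em 440; AC50 from a titration from 0.6 nM upwards.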

Assay [2] is described as follows: AP1 Signaling Pathway (AID 357; active means well fitted curve in either direction with a large enough effect, not every such curve was filed as active;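 further: ME-180 reporter cells stimulated with EGF at its EC50 level; on the % scale 0 is the no-effect control and ±100 the full control effect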). The note with it: ME-180 AP-1-bla reporter, EGF-induced, beta-lactamase ratio, 5 h; at 7.69 µM (top of the series) unless noted. In a few lines:
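AP-1-bla ME-180 cells, Opti-MEM + 0.5% dialyzed FBS, plated overnight 37 °C. Cpd titration + EC50 EGF, 5 h 37 °C. CCF4 2.5 h RT; ex 405, em 460/530 ratio → %activity, AC50.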

The nature of assay [3]: Stat Signaling Pathway (AID 446; active means well fitted curve in either direction with a large enough effect, not every such curve was filed as active;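 further: ME-180 cervical cancer cells given 40 pM IL-6 alongside compound; SIE-controlled beta-lactamase reporter measured as 460/530 nm FRET emission ratio; on the % scale 0 is the no-effect control and ±100 the full control effect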). To be noted: ME-180 SIE beta-lactamase reporter, IL-6 stimulated, 5 h; at 7.69 µM (top of the series) unless noted. Put shortly:
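Emission at 460 and 530 nm (excitation 405 nm) reports SIE-controlled beta-lactamase in ME-180 cells. Cells received compound with 40 pM IL-6 for 5 hrs at 37 C; data scaled between 300 pM IL-6 and 125 nM JAK-inhibitor controls.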

Assay [4] addresses Glucocorticoid receptor (Homo sapiens) (UniProt P04150). Nature of the assay: GR-GFP Redistribution (AID 450;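 active means compounds whose dose series gives a full or clear partial fitted curve of increased nuclear translocation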; further: potency means the concentration at half of the fitted maximal effect). The note with it: U2OS GR-GFP nuclear translocation, laser cytometry, 2 h.
Assay [5] has the same target. The assay can be described thus: GR-EFC Redistribution (AID 451; calls by dose curve; further: potency means the concentration at half of the fitted maximal effect). To be noted: CHO-K1 GR-EFC translocation, beta-gal luminescence, 2 h. In a few lines: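 CHO-K1 cells stably expressing nuclear-localized β-gal enzyme acceptor and GR fused C-terminally to the enzyme donor fragment; ligand-driven nuclear translocation restores β-gal by complementation. Compounds titrated up to 46 uM final, 2 h at 37 °C; luminescence read.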

The target of assay [6] is Mitogen-activated protein kinase 10 (Mus musculus) (UniProt Q61831). The assay can be described thus: JNK3 AlphaScreen Assay (AID 530; active means well fitted curve in either direction with a large enough effect, not every such curve was filed as active;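 further: kinase came from lysate of stimulated human HepG2 cells; on the % scale 0 is the no-effect control and ±100 the full control effect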). The note with it: JNK3 lysate, c-Jun phosphorylation; series mostly up to 57.1 µM. Put shortly: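 Phosphorylation of biotinylated GST-cJun(1-79) at Ser73 is measured by AlphaScreen proximity luminescence. Enzyme is JNK3 in HepG2 lysates activated with interleukin-1beta and tumor necrosis factor alpha; ATP is 10 uM final.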
(Bead proximity is the source of the signal in Alpha formats.)

In assay [7] the target is 3',5'-cyclic-AMP phosphodiesterase 4B (Homo sapiens) (UniProt Q07343). The assay can be described thus: qHTS Assay for Inhibitors of PDE-IV (AID 607; active means well fitted activation curve with a large enough effect in the main read-out, with a control signal flat, not every such curve was filed as active; further: potency means the concentration at half of the fitted maximal effect). To be noted: HEK293 ACTOne CNG channel cells, membrane potential fluorescence; series mostly up to 22.9 µM. In a few lines: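 The readout is membrane depolarisation from a cAMP-sensing CNG channel, detected with a potential dye at ex 535/em 590. Cells were HEK293-derived (endogenous PDE-IV) at 1000 cells/well, titrated up to 22.9 uM final.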
In general terms: Quantitative high-throughput screening tests each substance at several concentrations.

Assay [8] has as its target Cytochrome P450 2C19 (Homo sapiens) (UniProt P33261). Nature of the assay: qHTS Assay for Inhibitors and Substrates of Cytochrome P450 2C19 (AID 899). Further: potency means the concentration at half of the fitted maximal effect; nearly all actives have a fitted effect of over 60% in size. The note with it: recombinant CYP2C19, luciferin-H EGE luminescence; series mostly up to 57.1 µM. Put shortly:
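Human CYP2C19 (5nM) with Luciferin-H EGE at 10uM (its KM) in 50mM KPO4 was preincubated with compound for 10 min at 37C. NADPH regeneration started a 60 min 37C reaction. Luciferin was read by luminescence, normalized to 57uM ketoconazole.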

Assay [9] addresses Dual specificity protein kinase CLK4 (Homo sapiens) (UniProt Q9HAZ1). Nature of the assay: qHTS Assay for Inhibitors of CDC-like Kinase 4 (Kinase-Glo Assay) (AID 1770). Further: nearly all actives have a fitted effect of over 65% in size. Further: potency means the concentration at half of the fitted maximal effect. The note with it: recombinant Clk4, Kinase-Glo ATP depletion luminescence; series mostly up to 66.7 µM. In a few lines: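 Recombinant human Clk4 (25 nM) phosphorylated RS repeat peptide (100 uM) with 1 uM ATP in Tris pH 7.5/MgCl2/EGTA/DTT/Triton buffer for 4.5 h at room temperature. Residual ATP was quantified by Kinase-Glo luciferase luminescence.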

The target is the same in assay [10]. The assay can be described thus: qHTS Assay for Inhibitors of CDC-like Kinase 4 (ADP-Glo Assay) (AID 1771). Further: nearly all actives have a fitted effect of over 70% in size. Further: potency means the concentration at half of the fitted maximal effect. The note with it: recombinant CLK4, ADP-Glo luminescence; series mostly up to 80 µM. In a few lines:
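ADP production was read by ADP-Glo luminescence after residual ATP depletion, following 1 h room-temperature reaction of 25 nM Clk4, 1 uM ATP and 100 uM RS peptide with MgCl2, EGTA, DTT and Triton X-100.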

For assay [11] the target is unchanged. The assay can be described thus: qHTS Assay for Inhibitors of CDC-like Kinase 4 (ADP-FP Assay) (AID 1795). Further: nearly all actives have a fitted effect of over 60% in size. Further: potency means the concentration at half of the fitted maximal effect. To be noted: Transcreener ADP fluorescence polarization; series mostly up to 50 µM. Put shortly:
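Recombinant human Clk4 (6.25 nM) phosphorylated RS repeat peptide (100 uM) with 1 uM ATP in Tris pH 7.5/MgCl2/EGTA/DTT/Triton buffer for one hour. ADP was quantified by Transcreener competitive fluorescence polarization against an ADP calibration curve.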

Assay [12] deals with Ubiquitin carboxyl-terminal hydrolase 1 (Homo sapiens) (UniProt O94782). The assay can be described thus: Inhibitors of USP1/UAF1: Pilot qHTS (AID 504865).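 Further: rhodamine fluorescence freed from ubiquitin-rhodamine substrate followed over time; top concentration of the series differs between compounds; on the % scale 0 is the no-effect control and ±100 the full control effect; nearly all actives have a fitted effect of over 35% in size.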 To be noted: purified USP1/UAF1, Ub-rhodamine cleavage fluorescence; series mostly up to 54.9 µM. Put shortly: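 USP1/UAF1 complex (1nM) preincubated with compound 15 min at room temperature, then Ub-Rho substrate (150nM final) added. Fluorescence read kinetically at 480/540 nm, 6 reads every 60 seconds. Buffer: 50mM HEPES pH 7.8, 0.5mM EDTA, 0.1 mg/ml BSA, 1mM TCEP, 0.01% Tween-20.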

Assay [13] in a line: Primary qHTS for small molecule stabilizers of the endoplasmic reticulum resident proteome: Secreted ER Calcium Modulated Protein (SERCaMP) assay (AID 1508630). Further: on the % scale 0 is the no-effect control and ±100 the full control effect. The note with it: SH-SY5Y GLuc-SERCaMP (Gaussia luciferase released on ER calcium loss) secretion, thapsigargin, luminescence; series mostly up to 38.4 µM. Put shortly: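 The SH-SY5Y reporter protocol was run at 3 concentrations up to 38.3 uM (primary) or 11 concentrations (follow-up): 16 h compound, 100 nM thapsigargin for 4 h, then extracellular luciferase luminescence.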

Assay [14] concerns the target Cytochrome P450 1A2 (Homo sapiens) (UniProt P05177). The assay can be described thus: p450-cyp1a2 (AID 410; calls by dose curve; further: potency means the concentration at half of the fitted maximal effect). The note with it: recombinant CYP1A2, luciferin-ME demethylation, luminescence; series mostly up to 57 µM. In a few lines:
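Luminescent demethylation readout: Luciferin-ME (100uM, equal to Km) turned over by 20nM CYP1A2 for 60 min at room temperature after NADPH regeneration addition, following 10 min compound preincubation. Normalization used 57 uM furafylline as full inhibition.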

Assay [15] in a line: qHTS Assay for Identification of Small Molecule Agonists for Hypoxia Response Element Signaling Pathway (AID 914; active means well fitted activation curve with a large enough effect in the signal ratio, with a control signal flat, not every such curve was filed as active; the % refers to the signal ratio; further: potency means the concentration at half of the fitted maximal effect; on activation: % of control where 0% means no effect). The note with it: ME-180 (cervical carcinoma) HRE-bla reporter, beta-lactamase ratio, CoCl2, 17 h; activation: hits give high values. Put shortly:
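Compounds in a titration series were added to ME-180 reporter cells alongside an EC50 level of CoCl2. After 17 hours, beta-lactamase activity was read as the 460nm/530nm emission ratio of CCF4, giving AC50 values.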

Assay [16] is described as follows: NFAT Signaling Pathway (AID 444; active means well fitted curve in either direction with a large enough effect, not every such curve was filed as active). To be noted: Jurkat NFAT-bla M1, carbachol, beta-lactamase ratio, 5 h; at 7.69 µM (top of the series) unless noted. Put shortly:
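Jurkat cells carrying an NFAT-driven β-lactamase reporter and co-transfected muscarinic M1 receptor were treated with compound plus carbachol (1 uM final, an EC50 level) for 5 h at 37 °C. CCF4 loading followed for 1 h at RT; 460/530 nm ratio gave %activity.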

Assay [17] has as its target Cytochrome P450 3A4 (Homo sapiens) (UniProt P08684). The assay can be described thus: qHTS Assay for Activators of Cytochrome P450 3A4 (AID 885). Further: nearly all actives have a fitted effect of over 65% in size. To be noted: recombinant CYP3A4, Luciferin-PPXE luminescence, 60 min; series mostly up to 57.1 µM. Put shortly:
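Activators are scored by enhanced luminescence from CYP3A4 conversion of luciferin-PPXE (25uM, equal to KM) to luciferin, after 60 min at RT with an NADPH-regenerating system.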

Chain of 3',5'-cyclic-AMP phosphodiesterase 4B (Homo sapiens) (Q07343 whole entry, looked up): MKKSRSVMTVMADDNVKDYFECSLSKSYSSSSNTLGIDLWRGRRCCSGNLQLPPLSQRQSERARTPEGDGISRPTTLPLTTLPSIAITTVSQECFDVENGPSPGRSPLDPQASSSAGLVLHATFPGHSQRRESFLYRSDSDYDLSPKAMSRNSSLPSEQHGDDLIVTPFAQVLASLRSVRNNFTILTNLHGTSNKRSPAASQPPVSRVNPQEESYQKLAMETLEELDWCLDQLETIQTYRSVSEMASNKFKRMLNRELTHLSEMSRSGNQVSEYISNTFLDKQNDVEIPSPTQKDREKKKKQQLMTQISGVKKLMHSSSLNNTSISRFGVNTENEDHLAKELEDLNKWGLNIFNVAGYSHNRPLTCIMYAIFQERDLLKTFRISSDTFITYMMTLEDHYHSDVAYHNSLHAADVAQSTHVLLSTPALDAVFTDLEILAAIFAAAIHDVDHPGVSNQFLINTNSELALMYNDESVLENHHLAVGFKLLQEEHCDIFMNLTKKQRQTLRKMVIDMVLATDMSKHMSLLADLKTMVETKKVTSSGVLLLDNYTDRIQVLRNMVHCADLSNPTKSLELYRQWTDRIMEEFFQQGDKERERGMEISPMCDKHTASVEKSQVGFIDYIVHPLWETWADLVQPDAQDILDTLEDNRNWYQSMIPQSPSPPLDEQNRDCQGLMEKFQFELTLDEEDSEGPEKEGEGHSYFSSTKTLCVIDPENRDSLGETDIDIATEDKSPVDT
Chain of Ubiquitin carboxyl-terminal hydrolase 1 (Homo sapiens) (O94782 whole entry, looked up): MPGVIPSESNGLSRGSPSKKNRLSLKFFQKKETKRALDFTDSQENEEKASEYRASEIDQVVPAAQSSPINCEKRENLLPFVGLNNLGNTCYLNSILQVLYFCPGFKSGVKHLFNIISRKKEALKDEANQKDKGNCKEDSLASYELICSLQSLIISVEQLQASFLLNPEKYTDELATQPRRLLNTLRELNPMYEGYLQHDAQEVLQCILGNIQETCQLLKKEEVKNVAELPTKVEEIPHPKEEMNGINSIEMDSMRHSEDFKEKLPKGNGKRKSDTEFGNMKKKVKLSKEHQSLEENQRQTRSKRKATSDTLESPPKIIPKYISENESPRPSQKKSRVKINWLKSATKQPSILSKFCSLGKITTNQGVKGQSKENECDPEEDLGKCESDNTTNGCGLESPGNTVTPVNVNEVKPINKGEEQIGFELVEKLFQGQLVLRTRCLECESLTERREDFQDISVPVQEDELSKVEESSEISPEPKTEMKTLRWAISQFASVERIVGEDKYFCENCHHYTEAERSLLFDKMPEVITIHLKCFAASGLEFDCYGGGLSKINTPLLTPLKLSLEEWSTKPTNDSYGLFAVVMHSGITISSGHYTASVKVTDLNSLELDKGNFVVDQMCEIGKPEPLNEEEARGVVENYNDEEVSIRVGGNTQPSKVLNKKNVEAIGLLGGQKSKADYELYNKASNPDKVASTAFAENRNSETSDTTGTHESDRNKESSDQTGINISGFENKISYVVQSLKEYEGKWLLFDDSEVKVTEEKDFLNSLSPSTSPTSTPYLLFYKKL
Chain of Cytochrome P450 3A4 (Homo sapiens) (P08684 whole entry, looked up): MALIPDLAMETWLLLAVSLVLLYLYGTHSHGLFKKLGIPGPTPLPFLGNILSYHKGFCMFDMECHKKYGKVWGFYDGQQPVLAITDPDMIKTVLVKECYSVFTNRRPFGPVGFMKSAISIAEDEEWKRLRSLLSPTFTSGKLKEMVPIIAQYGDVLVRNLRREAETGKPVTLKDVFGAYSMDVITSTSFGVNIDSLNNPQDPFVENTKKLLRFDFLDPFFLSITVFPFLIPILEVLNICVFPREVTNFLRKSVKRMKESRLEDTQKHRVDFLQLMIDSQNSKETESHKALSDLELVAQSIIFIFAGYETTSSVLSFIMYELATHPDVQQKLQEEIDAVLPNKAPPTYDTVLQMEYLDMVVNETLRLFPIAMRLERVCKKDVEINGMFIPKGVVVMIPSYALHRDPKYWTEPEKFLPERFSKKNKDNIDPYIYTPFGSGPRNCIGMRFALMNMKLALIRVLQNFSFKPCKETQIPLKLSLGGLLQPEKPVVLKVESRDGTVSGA
Chain of Lysosomal acid glucosylceramidase (Homo sapiens) (P04062 whole entry, looked up): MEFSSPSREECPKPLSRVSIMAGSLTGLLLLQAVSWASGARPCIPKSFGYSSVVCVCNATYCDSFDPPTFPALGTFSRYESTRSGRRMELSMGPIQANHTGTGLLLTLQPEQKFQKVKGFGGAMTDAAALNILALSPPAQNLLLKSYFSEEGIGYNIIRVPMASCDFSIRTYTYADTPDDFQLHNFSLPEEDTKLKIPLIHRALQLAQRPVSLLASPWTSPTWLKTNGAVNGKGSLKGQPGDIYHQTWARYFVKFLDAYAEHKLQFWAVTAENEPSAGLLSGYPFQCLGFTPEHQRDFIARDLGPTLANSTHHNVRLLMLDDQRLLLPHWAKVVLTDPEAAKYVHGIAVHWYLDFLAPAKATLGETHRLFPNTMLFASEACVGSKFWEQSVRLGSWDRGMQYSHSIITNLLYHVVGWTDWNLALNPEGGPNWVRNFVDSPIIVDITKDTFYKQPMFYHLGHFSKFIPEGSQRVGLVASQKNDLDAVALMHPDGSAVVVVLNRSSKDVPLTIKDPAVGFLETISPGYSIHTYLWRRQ
Chain of Dual specificity protein kinase CLK4 (Homo sapiens) (Q9HAZ1 whole entry, looked up): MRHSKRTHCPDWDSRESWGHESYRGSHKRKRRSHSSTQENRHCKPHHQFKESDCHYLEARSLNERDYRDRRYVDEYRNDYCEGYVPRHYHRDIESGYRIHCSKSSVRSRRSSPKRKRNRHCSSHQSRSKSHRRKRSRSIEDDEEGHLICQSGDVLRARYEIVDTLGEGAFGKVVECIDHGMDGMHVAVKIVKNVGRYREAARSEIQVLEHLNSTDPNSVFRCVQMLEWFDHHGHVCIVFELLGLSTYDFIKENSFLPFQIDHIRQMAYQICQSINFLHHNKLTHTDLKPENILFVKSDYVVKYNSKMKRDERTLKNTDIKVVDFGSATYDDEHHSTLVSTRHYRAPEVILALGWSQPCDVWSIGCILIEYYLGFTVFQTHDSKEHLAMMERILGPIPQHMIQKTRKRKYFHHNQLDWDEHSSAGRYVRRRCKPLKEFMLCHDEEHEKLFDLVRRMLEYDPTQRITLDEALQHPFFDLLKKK
Chain of Cytochrome P450 1A2 (Homo sapiens) (P05177 whole entry, looked up): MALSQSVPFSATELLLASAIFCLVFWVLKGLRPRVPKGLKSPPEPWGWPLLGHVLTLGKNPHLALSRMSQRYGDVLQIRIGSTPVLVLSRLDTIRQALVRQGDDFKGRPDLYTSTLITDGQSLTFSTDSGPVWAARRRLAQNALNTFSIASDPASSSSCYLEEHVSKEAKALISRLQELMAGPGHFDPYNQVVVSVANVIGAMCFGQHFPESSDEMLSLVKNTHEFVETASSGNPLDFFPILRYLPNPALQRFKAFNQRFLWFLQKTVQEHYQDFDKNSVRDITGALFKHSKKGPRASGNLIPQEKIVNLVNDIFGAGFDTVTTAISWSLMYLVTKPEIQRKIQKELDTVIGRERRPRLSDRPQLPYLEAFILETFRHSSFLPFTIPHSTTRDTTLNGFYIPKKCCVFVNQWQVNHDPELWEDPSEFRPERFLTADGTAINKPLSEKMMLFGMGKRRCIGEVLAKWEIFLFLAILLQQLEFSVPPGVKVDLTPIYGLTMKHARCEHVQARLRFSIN
Chain of Glucocorticoid receptor (Homo sapiens) (P04150 whole entry, looked up, the tested form may be a part): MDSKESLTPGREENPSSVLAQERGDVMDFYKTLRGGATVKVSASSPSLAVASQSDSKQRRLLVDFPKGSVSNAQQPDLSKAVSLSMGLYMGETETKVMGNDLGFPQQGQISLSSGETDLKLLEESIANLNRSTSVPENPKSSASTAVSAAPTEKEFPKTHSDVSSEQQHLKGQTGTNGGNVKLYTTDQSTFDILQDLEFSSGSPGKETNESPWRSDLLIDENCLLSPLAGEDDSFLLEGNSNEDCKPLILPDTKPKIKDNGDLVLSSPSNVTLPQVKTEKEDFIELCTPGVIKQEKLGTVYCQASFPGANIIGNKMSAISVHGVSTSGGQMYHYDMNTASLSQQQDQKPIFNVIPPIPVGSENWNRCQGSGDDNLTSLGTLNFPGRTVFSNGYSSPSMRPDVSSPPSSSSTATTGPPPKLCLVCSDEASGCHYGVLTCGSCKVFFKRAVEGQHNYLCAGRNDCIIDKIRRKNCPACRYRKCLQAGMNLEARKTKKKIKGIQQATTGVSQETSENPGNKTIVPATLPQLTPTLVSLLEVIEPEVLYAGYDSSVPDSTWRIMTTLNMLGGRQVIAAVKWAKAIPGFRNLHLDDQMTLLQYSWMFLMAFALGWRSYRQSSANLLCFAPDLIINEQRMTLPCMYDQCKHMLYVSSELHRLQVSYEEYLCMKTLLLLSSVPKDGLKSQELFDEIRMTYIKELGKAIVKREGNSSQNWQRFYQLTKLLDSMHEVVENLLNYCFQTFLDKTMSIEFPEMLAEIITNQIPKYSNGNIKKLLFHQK
Chain of Cytochrome P450 2C19 (Homo sapiens) (P33261 whole entry, looked up): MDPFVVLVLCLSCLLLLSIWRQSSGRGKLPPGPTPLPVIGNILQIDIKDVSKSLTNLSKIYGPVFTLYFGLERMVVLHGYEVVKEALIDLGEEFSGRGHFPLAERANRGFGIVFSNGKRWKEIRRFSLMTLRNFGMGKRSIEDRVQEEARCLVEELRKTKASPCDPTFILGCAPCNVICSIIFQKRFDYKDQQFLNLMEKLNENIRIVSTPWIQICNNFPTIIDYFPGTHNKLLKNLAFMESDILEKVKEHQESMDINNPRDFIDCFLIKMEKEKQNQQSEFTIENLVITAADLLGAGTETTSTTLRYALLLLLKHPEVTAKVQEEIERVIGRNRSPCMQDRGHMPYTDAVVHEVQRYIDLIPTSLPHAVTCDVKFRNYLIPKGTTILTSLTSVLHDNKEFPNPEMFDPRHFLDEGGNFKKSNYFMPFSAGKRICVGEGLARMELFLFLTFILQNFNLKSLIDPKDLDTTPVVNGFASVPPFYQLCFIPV

`O=c1cnc2cnc(Nc3ccccc3)nc2n1CCc1ccccc1`: the Potency in assay [1] was > 11.4 µM; in [4], > 9.22 µM; in assay [5], > 46 µM; in assay [7], 2.51 µM (active); in assay [8] it was 2 µM (active); in [9], 0.199 µM (active). The Potency is 0.316 µM (active) in [10] and 0.0891 µM (active) in assay [11]. The activity change, negative = inhibition in assay [2] was -13.5%. For the same compound, the activity, negative = inhibition in assay [3] was -12.1%. Moreover, the Potency entry in assay [6] and in [12] was “inactive” in each case. Besides, in assay [13], the outcome was inactive.

Take `CN(C)c1ncc2nc(-c3ccc(Cl)cc3)c(=O)n(Cc3cccs3)c2n1`: the Potency in assay [1] is > 11.4 µM; in assay [14], 1.58 µM (active); in [4], > 9.22 µM; in assay [5], > 46 µM; in assay [15], 0.398 µM (active). Also, the activity, negative = inhibition in assay [3] was 153% [activator] (active). Also, the Potency result in assay [6], in assay [7], in [9], in [10], in assay [11] and in [12] was “inactive” each time. The outcome in assay [13] was inactive.

On to `CCNc1ncc2nc(-c3ccc(OC)cc3)c(=O)n(CCc3ccccc3)c2n1`, for which the Potency in assay [1] is > 11.4 µM; in [4], > 9.22 µM; in assay [5], > 46 µM; in [15] it was 0.501 µM (active). Also, the activity change, negative = inhibition in assay [2] was 107% [activator] (active). Further, the activity, negative = inhibition in [3] is 122% [activator] (active). Moreover, the Potency entry in assay [6], in assay [9], in [10], in assay [11] and in assay [12] was “inactive” throughout. The result in [13] was inactive.

As to `Cn1cc(-c2nc3cncnc3n(Cc3ccccc3Cl)c2=O)c2ccccc21`, the Potency in [1] was > 11.4 µM; in assay [14] it was 3.16 µM (active); in assay [4], > 9.22 µM; in [5], > 46 µM. The activity change, negative = inhibition in [16] is 3.77%. The Potency result in [7], in [17], in [9], in assay [10], in [11] and in assay [12] was “inactive” in each case. The activation in [15] is 15.7%. The result in assay [13] was inactive.

Turning to `COc1ccc(-c2nc3cnc(OC)nc3n(CCc3ccccc3)c2=O)cc1`, the Potency in [1] was > 11.4 µM; in [14], 6.31 µM (active); in [4], > 9.22 µM; in assay [5] it was > 46 µM. In assay [16], the activity change, negative = inhibition is 1.97%. Besides, the activity, negative = inhibition in [3] is 2.61%. Moreover, the Potency entry in assay [6], in assay [17], in assay [9], in assay [10], in assay [11] and in assay [12] was “inactive” throughout. Moreover, the result in assay [13] was inactive.

Regarding `N#CCCn1c(=O)c(-c2cccs2)nc2cnc(Nc3ccccc3)nc21`, the Potency was > 11.4 µM in assay [1], 5.01 µM (active) in [14], > 9.22 µM in assay [4] and > 46 µM in assay [5]. Moreover, the activity change, negative = inhibition in [16] was -22.7%. Moreover, the activity, negative = inhibition in assay [3] is -25%. In addition, the Potency result in [6], in assay [7], in [17], in assay [9], in [10] and in assay [11] was “inactive” throughout. The Potency entry in [12] is “inactive”. For the same compound, the result in assay [13] was inactive.

In the case of `COc1cccc(Nc2ncc3nc(CCc4ccccc4)c(=O)n(Cc4cccs4)c3n2)c1`, the Potency was > 11.4 µM in assay [1], 3.16 µM (active) in assay [14], > 9.22 µM in [4] and > 46 µM in assay [5]. Further, the activity, negative = inhibition in assay [3] was -28.9%. Further, the Potency result in assay [6], in [7], in assay [17], in assay [9], in assay [10] and in [11] was “inactive” each time. Further, the Potency entry in assay [12] was “inactive”. Besides, in [13], the result was inactive.
